The whole screen tested about 220,000 compounds, of which about 3,300 (1.5%) were called active. This is one part of a sample in which actives are shown more often than they occur.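 The calls were made as follows: active = compounds that cut the protein-peptide binding signal by more than 50% relative to plate controls in a single-dose test; inactive = the rest.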
target: Induced myeloid leukemia cell differentiation protein Mcl-1 (Homo sapiens) (UniProt Q07820); assay: Mcl-1/Noxa binding inhibitors, primary screen, biochemical, TR-FRET, 1536-well (AID 1022); settings: TR-FRET Mcl-1/Noxa peptide binding, 2 h; at 21.7 µM; hits give high values;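 also: His-tagged Mcl-1 with rhodamine Noxa BH3 peptide and terbium anti-His antibody; 0% = Mcl-1 plus Noxa peptide wells and 100% = peptide-only wells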
Sequence (Q07820 whole entry, looked up): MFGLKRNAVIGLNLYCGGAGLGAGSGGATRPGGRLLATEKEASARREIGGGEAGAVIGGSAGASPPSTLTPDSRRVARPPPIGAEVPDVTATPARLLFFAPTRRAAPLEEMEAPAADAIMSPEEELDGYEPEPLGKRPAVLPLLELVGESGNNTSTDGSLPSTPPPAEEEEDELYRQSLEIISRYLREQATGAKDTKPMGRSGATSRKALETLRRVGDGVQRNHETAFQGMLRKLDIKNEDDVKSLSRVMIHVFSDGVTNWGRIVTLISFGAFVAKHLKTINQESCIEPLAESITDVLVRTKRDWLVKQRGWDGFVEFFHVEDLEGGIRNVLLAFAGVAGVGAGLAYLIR

inhibition, active:
COC(=O)/C=C\C(=O)Nc1cccc([N+](=O)[O-])c1 64.5%
O=C(Nc1ccc(Cl)cc1)Nc1nnc(/C=C/c2ccccc2)s1 91.2%
O=C(/C=C/c1ccc(Cl)c([N+](=O)[O-])c1)c1cccnc1 52.5%
O=C(OCC1O[C@@H](OC(=O)c2cc(O)c(O)c(O)c2)[C@@H](OC(=O)c2cc(O)c(O)c(O)c2)[C@@H](OC(=O)c2cc(O)c(O)c(O)c2)[C@@H]1OC(=O)c1cc(O)c(O)c(O)c1)c1cc(O)c(O)c(O)c1 (stereo not given in full) 114%
Cc1cc(C(=O)N/N=C/c2ccc(O)c([N+](=O)[O-])c2)c(C)n1-c1ccc(F)cc1 87.3%
Oc1c(Cl)cc(Cl)c(Cl)c1Cc1c(O)c(Cl)cc(Cl)c1Cl 104%
CC(C)c1ccc2c(c1)c(SC(C)(C)C)c(CC(C)(C)C(=O)O)n2Cc1ccc(Cl)cc1 68.7%
CN(C)c1ccc(C(CNC(=O)c2ccc(F)cc2)c2c[nH]c3ccccc23)cc1 (stereo not given) 75.8%
N#CC1=C(N)Oc2c(sc3ccccc23)C1c1ccco1 (stereo not given) 51.5%
CCOc1ccc(N=C2NC(=O)S/C2=C\c2ccc(O)cc2)cc1 98.8%

inhibition, inactive:
O=C(NNC(=S)Nc1ccccc1)c1cccc(S(=O)(=O)N2CCOCC2)c1 1.14%
CC(C)Cc1ccc(C(C)C(=N)N)cc1 (stereo not given) 4.15%
CCOc1cccc(/C=N/N2C(=O)CSC2=S)c1O 37.8%
COc1ccc(OCC(O)CNCCNc2nccc(C(F)(F)F)n2)cc1 (stereo not given) -8.04%
Oc1ccccc1N1CCN(C(=S)NCc2ccccc2)CC1 16.6%
Cc1ccnc(N2CCC(C(=O)NC3CCCCCC3)CC2)n1 -9.93%
O=C(CSc1nnc(-c2ccco2)n1CC1CCCO1)c1ccccc1 (stereo not given) 5.57%
Cc1cc(C(=O)NNS(=O)(=O)c2ccccc2C(F)(F)F)nn1C(C)(C)C -0.45%
Cc1ccc(C(=O)NNC2=Nc3cc([N+](=O)[O-])ccc3OC2)cc1 8.97%
Cc1nc(N)sc1N=Nc1c(C)n(C)n(-c2ccccc2)c1=O 13%
N#Cc1c(C(F)(F)F)cc(-c2cccs2)nc1N1CCCCC1 -6.66%
CCn1c(-c2cc(OC)ccc2OC)csc1=Nc1c(C)n(C)n(-c2ccccc2)c1=O 10.7%
S=c1[nH]nc(-c2ccccc2)n1/N=C/c1c[nH]c2ccccc12 13.7%
Cn1cccc1/C=C1\SC(=O)N(CC(=O)Nc2ccc(F)cc2)C1=O 12.7%
O=S(=O)(c1ccc(F)cc1)N1CC=C(c2ccccc2)CC1 -8.68%
Cc1cnc(NC(=O)Cn2cnc3c2c(=O)n(C)c(=O)n3C)s1 3.66%
C/C=C(\C)C(=O)N1CC2(CC(c3cccc(NC(=O)CCCCC)c3)=NO2)C[C@@H]1C(N)=O (stereo not given in full) -15.7%
COC(=O)c1cc(=O)n(-c2c(Cl)cc(C(F)(F)F)cc2Cl)[nH]1 3.78%
Cn1nccc1NC(=O)CC(CC(=O)O)c1ccccc1 (stereo not given) -13%
COC(=O)Cc1nc2ccccc2[nH]1 9.2%
C=CCn1c2ccccc2c2nnc(SC(CC)C(=O)Nc3nc(C)c(C(=O)OCC)s3)nc21 (stereo not given) 11.2%
CCCN(CCC)S(=O)(=O)c1ccc(C(=O)NNC(=O)c2cc(OC)c(OC)c(OC)c2)cc1 14.9%
Clc1ccc2nc(-c3ccccc3)nc(C(Cl)Cl)c2c1 -22.1%
COCCn1c(SCC(=O)c2[nH]c(C)c(C(C)=O)c2C)nc2ccccc2c1=O -5.29%
Nc1ccc(-c2sc(N)nc2-c2ccccc2)cc1 26.2%
Cc1ccc(/C=N/NC(=S)Nc2cccc(S(=O)(=O)N(C)C)c2)o1 -90.2%
CCc1c(C)nc2cc(-c3cccs3)[nH]n2c1=O 7.24%
CC1=CC2=NC(=O)/C(=C/c3coc4ccccc4c3=O)C(=N)N2O1 1.38%
CC(=O)Nc1ccc(CC#N)cc1 -4.22%
Nc1ccccc1Sc1ccc(C(F)(F)F)cc1[N+](=O)[O-] -1.26%
Cc1cc(NC(=O)Nc2ccc(Cl)cc2)n(-c2ccccc2)n1 -3.74%
CCc1ccc(NC(=O)Cn2nc(C)c([N+](=O)[O-])c2C)cc1 3.69%
Cc1c(-c2cccc(Cl)c2)nc2ccccc2c1C(=O)OCC(=O)N(C)C1CCS(=O)(=O)C1 (stereo not given) 13.3%
Cc1cccc(NC(=O)CSc2nnc(CCNC(=O)OC(C)(C)C)o2)c1C -10.6%
Cc1ccccc1NC(=S)Nc1cccc([N+](=O)[O-])c1 11.3%
Oc1ccc(N=Nc2nccs2)c(O)c1 -33.2%
Nc1c(C(=O)c2cccs2)sc2nsc(SCCN3CCCCC3)c12 -16.9%
CCOC(=O)c1sc2nc(CSc3ccccc3)[nH]c(=O)c2c1C -3.55%
COc1ccc(OCC(=O)Nc2ccc(N3CCC(C)CC3)cc2)cc1 5.22%
Cc1ccc(Cn2c(SCC(=O)N/N=C/c3ccccc3OCC(=O)O)nc3ccccc32)cc1 27.3%
O=C(CSc1nnc(-c2ccco2)n1Cc1ccccc1)NC(=O)NCc1ccco1 31.8%
N#Cc1c(C(F)(F)F)cc(-c2ccc(Cl)cc2)nc1SCC(=O)O 6.22%
CN(C)c1ccc(/C=N\S(=O)(=O)c2ccccc2)cc1 2.37%
CC(C)(C)n1cnnc1Sc1ccc([N+](=O)[O-])cn1 2.83%
CC(C)(C)C(=O)CSc1nc2ccccc2o1 8.46%
Cc1ccccc1N1CCN(Cc2nc(Cc3ccccc3F)no2)CC1 9.66%
CCOc1ccc(/C=N/Nc2nncc(-c3ccccc3)n2)cc1OC 14.2%
CC(C)Oc1ccc(CCC(=O)NNC(=S)NCc2ccccc2)cc1 0.21%
Cc1nn(Cc2ccc(Cl)cc2)c(Cl)c1/C=N/NC(=O)CNc1ccccc1F 5.98%
Cc1nn(Cc2ccc(Cl)cc2)c(Cl)c1/C=N/NC(=O)c1cccnc1 27.5%

Reference: PubChem BioAssay AID1022 (Emory University Molecular Libraries Screening Center, 2008)
